Rows were chosen to be rich in hits. Some 1.3% of all compounds tested hit in one or more screens of this group.
SRC3 inh = SRC3 coactivator transcriptional activity inhibitors, primary screen, cell-based, luminescence | Nuclear receptor coactivator 3 (Homo sapiens), Q9Y6Q9 | HEK293 GAL4-SRC3 luciferase reporter | AID 588352, 2011 | inhibition, % at 3.6 µM | 0.17% of 360,000 active;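 active means inhibition above a per-campaign cutoff, the mean of all compounds plus 3 SD, cut at about 60% in these data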;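 further: 0% = DMSO-treated cells and 100% = gossypol-treated cells at 36 µM; higher means less SRC3-driven luciferase light from the GAL4 reporter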
NCOA2 inhibitor = inhibition of GAL4-SRC2 driven luciferase reporter, primary screen, SRC2 inhibitor project, cell-based, luminescence; Nuclear receptor coactivator 2 (Homo sapiens), Q15596; AID 651957, 2012; 0.17% of 370,000 active; HEK293 GAL4-SRC2 luciferase reporter; inhibition, % at 9 µM;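 active means inhibition above the mean inhibition of all tested compounds plus 3 SD, set per campaign, cut at about 52% in these data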;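 further: 0% = DMSO treated cells and 100% = cells given Gossypol at 36 µM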
COUP-TFII inh = NR2F2 transcriptional activity inhibitors, primary screen, cell-based, luciferase reporter, HEK293T, luminescence | COUP transcription factor 2 (Homo sapiens), P24468 | HEK293T NGFI-A luciferase reporter | inhibition, % at 8.6 µM | 0.7% of 370,000 active;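 active means inhibition above a per-plate cutoff, mean inhibition of test wells between control levels plus 3 SD, cut at about 38% in these data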;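 further: cells cotransfected with COUP-TFII expression vector driving the NGFI-A reporter; 0% = median of COUP-TF2 test wells and 100% = reporter-only cells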
NCOA1 inh = SRC1 coactivator transcriptional activity inhibitors, primary screen, cell-based, luminescence | Nuclear receptor coactivator 1 (Homo sapiens), Q15788 | HEK293 GAL4-SRC1 luciferase reporter | inhibition, % at 3.6 µM | 0.12% of 360,000 active;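 active means inhibition above the campaign mean plus 3 SD, with each screening campaign given its own cutoff, cut at about 60% in these data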;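 further: 0% = DMSO treated cells and 100% = gossypol at 36 µM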
Gli-Sufu antag = Gli-Sufu pathway antagonists, primary screen, luciferase luminescence, Sufu-KO-LIGHT cells, uHTS; inhibition, % at 5 µM; AID 588413, 2011; 0.74% of 340,000 active; Sufu-KO-LIGHT fibroblasts, Gli luciferase reporter luminescence;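 active means inhibition above about 55%, limit read from the data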;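 further: 0% = DMSO-treated cells and 100% = wells with medium but no cells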
LRH-1 inv ag = LRH-1 (NR5A2) inverse agonists, primary screen, cell-based, luminescence, HEK293T, StAR-luciferase reporter; LRH-1 transfected, 24 h; inhibition, % at 3.6 µM; 0.13% of 360,000 active;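 active means inhibition above the mean inhibition of all tested compounds plus 3 SD, cut at about 73% in these data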;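 further: 0% = DMSO wells and 100% = reporter-only cells lacking LRH-1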
Numbers without * were called inactive; . = no result given.

SMILES	SRC3 inh	NCOA2 inhibitor	COUP-TFII inh	NCOA1 inh	Gli-Sufu antag	LRH-1 inv ag
COC1=C[C@@H]2C3=C([C@@H]2C1=O)[C@@H](NC(C)=O)CCc1cc(OC)c(OC)c(OC)c13	-1	-27	-4	-13	-7	15
CC(=O)O[C@H]1[C@H]2O[C@]23[C@@H]2CC[C@]4(O)C[C@@H](O)CC[C@]4(C)C2CC[C@]3(C)[C@H]1c1ccc(=O)oc1 (stereo not given in full)	89*	.	.	86*	-2	100*
CC(C)(C)NC(=O)C1CN=C(c2ccccc2)c2cc(Cl)ccc2N1C(=O)C1CCC1 (stereo not given)	.	8	-1	.	.	.
CC12CCC(O)CC1CCC1C2CCC2(C)C(C3=CC(=O)OC3)C(O)CC12O (stereo not given)	67*	2	51*	52	-5	86*
O=[N+]([O-])c1ccc(N(CCO)CCO)c2c1no[n+]2[O-]	67*	58*	-14	55	.	83*
COc1cc2cc(C(=O)N3CC(COS(C)(=O)=O)c4ccc(O)cc43)[nH]c2c(OC)c1OC (stereo not given)	94*	.	.	90*	94*	65
COC(=O)c1nc(-c2ccc3c(n2)C(=O)C(N)=C(OC)C3=O)c(N)c(-c2ccc(OC)c(OC)c2O)c1C	-37	1	4	-5	58*	1
O=C(CN1C(=O)CN=C(c2ccccc2)c2cc(Cl)ccc21)NC1CCCCC1	.	22	7	.	.	.
COc1cc(O)c2c(c1)/C=C/C[C@H](O)[C@H](O)[C@@H](O)/C=C/C[C@H](C)OC2=O	.	10	-3	.	.	.
CCCC[C@@H](C)C[C@@H](C)C(=O)N(C)[C@@H](CC(C)C)C(=O)N[C@H](C(=O)N(C)[C@H](C(=O)N1C[C@@H](O)C[C@H]1C(=O)N1C(=O)C=C[C@@H]1C)C(C)C)C(C)OC(C)=O (stereo not given in full)	46	.	.	-99	7	75*
O=C(O)c1ccc(-[n+]2c(-c3ccccc3)cc(-c3ccccc3)cc2-c2ccccc2)cc1	-1	-19	4	-7	-5	8
COc1ccc(-c2ccc3c(c2)CNCc2cnnn2-3)cc1	-46	-26	-29	-72	.	-124
O=Cc1cn(Cc2ccccc2F)c2ccccc12	-3	7	13	-35	3	26
CC(C)CCP(=O)(O)O	.	-10	-1	.	.	.
C[C@H]1[C@@H](OS(=O)(=O)O)C[C@@H]2C[C@H]([C@@H](O)c3cc(=O)[nH]c(=O)[nH]3)NC3=NC[C@H]1N32	58	.	.	59	76*	99*
COC1C(C)OC(OC2CC(C)(O)Cc3cc4c(c(O)c32)C(=O)c2c(O)cc3c(c2C4=O)OC2OC3(C)C(O)C(N(C)C)C2O)C(OC)C1(C)OC (stereo not given)	47	4	8	42	0	27
COP(=O)(OC)C(C)NC(=O)OCc1ccccc1 (stereo not given)	.	.	20	.	.	.
N#CC1c2ccccc2-n2nncc2CN1C(=O)c1ccc([N+](=O)[O-])o1 (stereo not given)	.	3	4	.	.	.
C=C1C(=O)O[C@@H]2C[C@@H](C)[C@@H]3C4OC4C(=O)[C@@]3(C)[C@@H](O)[C@H]12 (stereo not given in full)	-13	78*	68*	-62	18	66
Cc1nc2c(=O)n(C)c(=O)nc-2n(C)n1	92*	75*	64*	87*	76*	95*
CC(=O)c1c(C)n(Cc2ccccc2)c2ccc(O)cc12	28	17	9	17	-6	1
C[C@H]1CCC/C=C/C2C[C@H](O)CC2[C@H](O)/C=C/C(=O)O1 (stereo not given in full)	67*	.	.	21	87*	89*
C=C(C=O)C[C@@H]1C[C@H](O)C2OC3C[C@]4(C)OC5/C=C\CC6OC7C(CC=CCC6OC5CCCC4OC3CC2O1)OC1CC2OC3CC(=O)OC3C[C@@H](C)C[C@@]2(C)OC1C[C@@H]7C (stereo not given in full)	.	.	.	.	61*	.
C=C1C(=O)OC2CC(C)C3C=CC(=O)C3(C)C(O)C12 (stereo not given)	42	.	.	36	94*	81*
O=P1(c2ccccc2)Nc2ccccc2N1c1ccccc1 (stereo not given)	-6	-17	22	4	10	9
SMILES	SRC3 inh	NCOA2 inhibitor	COUP-TFII inh	NCOA1 inh	Gli-Sufu antag	LRH-1 inv ag
CCCCn1c(NS(=O)(=O)c2ccc(C)cc2)c(C(=O)OCC)c2nc3ccccc3nc21	12	4	31	5	14	2
Cn1c(=O)n(C)c2cc([N+](=O)[O-])c(N3CCNCC3)cc21	-10	-6	-2	-16	57*	8
CCCCCn1c(=O)c(C(=O)Nc2cnccn2)c(O)c2ccccc21	3	7	-5	2	63*	19
CC1=CC(C)CC(C)OC(=O)CC(c2ccc(O)cc2)NC(=O)C(Cc2c(Br)[nH]c3ccccc23)N(C)C(=O)C(C)NC(=O)C(C)C1 (stereo not given)	22	22	-21	-14	83*	25
C[C@]12CC[C@H]3C(CCC4(O)CC(O)CC[C@]34C=O)C1=CC[C@H]2c1ccc(=O)oc1 (stereo not given in full)	44	-17	36	26	-4	40
CC(NC(=O)OCc1ccccc1)[P+](=O)O (stereo not given)	.	-8	-17	.	.	.
CC1Oc2cc3c(-c4c(O)cc(O)c5c(O)c6c(cc45)OC(C)C(C)C6=O)c(O)cc(O)c3c(O)c2C(=O)C1C (stereo not given)	23	.	.	-3	68*	-21
COC(=O)C1CN(C#N)N(c2ccc(Cl)cc2)C12c1ccccc1-c1ccccc12 (stereo not given)	73*	.	.	-27	47	28
COC(=O)[C@@]1(Sc2ccc(C)cc2)CC(=O)N(P(=O)(OC)OC)[C@@H]1c1ccccc1	.	-7	3	.	.	-23
Cc1ccc(C[n+]2c(-c3ccc(C)cc3)cc(-c3ccc(C)cc3)cc2-c2ccc(C)cc2)cc1	83*	.	.	68*	90*	95*
C[C@H]1CCC[C@@H](O)CCC/C=C/c2cc(O)cc(O)c2C(=O)O1	64*	21	34	58	2	36
Cc1ccccc1NC(=O)N1Cc2ccccc2-n2nncc2C1	3	12	17	-7	.	7
C=C1C(=O)O[C@H]2C[C@@H](C)[C@@H]3C=CC(=O)[C@@]3(C)C[C@H]12	.	72*	32	.	61*	.

Compound activity: PubChem, several laboratories
